# Most compounds without a hit are left out; they make up all but 2% or so of the library.
# ABHD5 PLIN5 PPI: ABHD5-PLIN5 interaction inhibitors, primary screen, cell lysate, split luciferase complementation, luminescence; Perilipin-5 (Homo sapiens) + 1-acylglycerol-3-phosphate O-acyltransferase ABHD5 (Homo …; Split G. princeps luciferase complementation, 4 h; inhibition, % at 4 µM; hit rate 0.78% among 360,000; AID 602281, 2012;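 active means inhibition above the mean inhibition across every tested compound plus 3 SD, cut at about 22% in these data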;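 further: 0% = DMSO only wells and the 100% control is not disclosed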
# TLR9-MyD88 block: inhibitors of TLR9-MyD88 association in cells, primary screen, cell-based, CHO, BLA complementation, fluorescence; Toll-like receptor 9 (Homo sapiens) + Myeloid differentiation primary response protein …; CCF4 FRET ratio; inhibition, % at 4.98 µM; hit rate 0.21% among 340,000; AID 504734, 2011;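 active means inhibition above the mean over all tested compounds plus 3 SD, cut at about 21% in these data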;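 further: 0% = DMSO only wells and 100% = clavulanate BLA inhibitor control wells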
# NOD2-RIPK2 inh: NOD2-RIPK2 binding disruptors in cells, primary screen, fluorescence, CHO cells, BLA complementation; Receptor-interacting serine/threonine-protein kinase 2 (Homo sapiens), O43353; CCF4 ratio; inhibition, % at 4.98 µM; hit rate 0.38% among 360,000; AID 624267, 2012; in the data active means inhibition above about 21%;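 further: 0% = vehicle only and 100% = reference blocker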
# Beta2AR agonist: beta2AR agonists driving receptor internalization, primary screen, cell-based, FAP fluorogen, flow cytometry; hit rate 0.43% among 340,000; response, % (test concentration not listed); Am2.2-beta2AR cells; Beta-2 adrenergic receptor (Homo sapiens), P07550;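 active means response above a set limit, near 3 SD of response in nonfluorescent compounds, cut at about 42% in these data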
# Target sequence (P07550 whole entry, looked up): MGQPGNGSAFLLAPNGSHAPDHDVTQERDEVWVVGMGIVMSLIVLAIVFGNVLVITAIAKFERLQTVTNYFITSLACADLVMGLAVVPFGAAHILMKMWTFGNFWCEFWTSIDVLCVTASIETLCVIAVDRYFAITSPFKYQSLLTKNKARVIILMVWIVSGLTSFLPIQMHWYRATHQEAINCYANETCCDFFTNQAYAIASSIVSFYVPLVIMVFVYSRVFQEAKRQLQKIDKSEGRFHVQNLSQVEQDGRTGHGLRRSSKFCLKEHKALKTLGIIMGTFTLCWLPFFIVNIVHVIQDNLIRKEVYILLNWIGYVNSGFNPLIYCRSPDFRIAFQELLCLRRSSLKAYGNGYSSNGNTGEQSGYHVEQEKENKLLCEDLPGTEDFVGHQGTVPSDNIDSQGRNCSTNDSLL
# Exocytosis inh: LAMP-1 surface exposure blockers, TALL-104 cells – cell-based, flow cytometry, MLPCN library, primary screen. inhibition, % at 10 µM. AID 651702, 2012. hit rate 0.66% among 360,000. TALL-104 LAMP-1 surface exposure; cells stimulated with thapsigargin and PMA;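 active means inhibition above about 55%, limit read from the data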
# TLR4-MyD88 BLA: inhibitors of TLR4-MyD88 association in cells, primary screen, cell-based, HeLa CL3-4, BLA complementation, FRET ratio; Toll-like receptor 4 (Homo sapiens) + Myeloid differentiation primary response protein …; HeLa CL3-4 TLR4/MyD88 BLA complementation; inhibition, % at 8.4 µM; hit rate 0.18% among 200,000; AID 861, 2007; in the data active means inhibition above about 25%;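 further: 0% = vehicle and 100% = reference inhibitor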
# ABHD5-PLIN5 conf: ABHD5-PLIN5 interaction inhibitors, confirmation, biochemical, luminescence. hit rate 67% among 2,200. AID 651612, 2012. inhibition, % at 4 µM. shares compounds with ABHD5 PLIN5 PPI; in the data active means inhibition above about 23%;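 further: 0% = DMSO vehicle wells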
# HNF4 counter: HNF4 dimerization inhibitors, counter-screen for ABHD5-PLIN5 interaction inhibitor project, biochemical, split-luciferase complementation, luminescence; shares compounds with ABHD5 PLIN5 PPI; inhibition, % at 4 µM; hit rate 77% among 2,200;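 active means mean inhibition across replicate wells exceeding the computed hit threshold, cut at about 13% in these data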;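 further: light from luciferase halves that rejoin when HNF4 fusion proteins dimerize; 0% = DMSO only wells and the 100% control is not given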
# Numbers without * were called inactive; nt = no result shown.
SMILES,ABHD5 PLIN5 PPI,TLR9-MyD88 block,NOD2-RIPK2 inh,Beta2AR agonist,Exocytosis inh,TLR4-MyD88 BLA,ABHD5-PLIN5 conf,HNF4 counter
C#CCN(C[C@@H]1[C@@H](OC(=O)NCc2ccc(OC)c(OC)c2)[C@@H](OC(=O)NCc2ccc(OC)c(OC)c2)Cn2c(=O)ccc(=O)n21)S(=O)(=O)c1ccc(C)cc1,46*,-1,-8,nt,1,nt,62*,21*
O=C(Nc1ccc(O)cc1)c1ccccc1OCc1ccccc1,2,-4,4,-2,-5,nt,nt,nt
CC(=O)N(C1CC(C)C(C#N)(C#N)C1(C#N)C#N)N(C)C (configuration not stated),24*,0,19,23,27,8,52*,95*
COc1ccccc1CNc1nc(NC(C)C)nc2cc(-c3ccccc3)sc12,8,nt,13,nt,42,nt,nt,nt
O=c1[nH]sc2ccccc12,65*,8,3,3,46,nt,66*,109*
Cc1ccc(/C(O)=C2/C(=O)C(=O)OC2c2ccc(Cl)cc2)cc1 (configuration not stated),32*,-5,4,0,0,9,57*,37*
CCCCCNC(=O)C(C1CC1)n1c(=O)c(-c2ccco2)nc2ccccc21 (configuration not stated),31*,nt,7,nt,-2,nt,61*,23*
CCc1ccc2[nH]c(=O)c(CN(Cc3ccccc3OC)Cc3nnnn3Cc3ccco3)cc2c1,32*,-7,-11,13,2,-5,6,10
Cc1ccc(-n2ncc3c(=O)n(CC(=O)N(C(C)C)C(C)C)cnc32)cc1,2,-2,5,1,4,nt,nt,nt
O=C(CSc1n[nH]c(-c2ccccc2)n1)NC(=O)NCc1ccco1,23*,5,-2,9,-1,2,10,8
CCOc1ccc(Cl)cc1-c1cc(C(=O)NCCOC)[nH]n1,-5,nt,-5,nt,-1,nt,nt,nt
COC(=O)CC1SC(=O)NC1=O (configuration not stated),39*,-3,-1,-4,-2,-3,0,1
CCOC(=O)[C@]12CCCC=C1N(CCc1ccc(OC)c(OC)c1)C(=O)[C@H](CC(=O)N1CCCCC1)C2,13,nt,-13,nt,-8,nt,nt,nt
COc1cc(C(C)=O)ccc1OCC(=O)Nc1cc(C)on1,5,6,-4,-1,-2,nt,nt,nt
COC(=O)C[C@H]1CC[C@@H](NC(=O)c2ccncc2)[C@@H](CO)O1,2,nt,4,nt,-3,nt,nt,nt
O=C(/C=C/c1ccccc1)CC(O)(c1ccccc1)C(F)(F)C(F)F (configuration not stated),82*,-4,2,33,9,6,98*,77*
COc1cccc(/C=C/C(=O)c2cccc([N+](=O)[O-])c2)c1OC,85*,1,2,17,2,13,101*,97*
CCC(=O)NC(c1ccccc1OC)c1ccc2cccnc2c1O (configuration not stated),3,11,0,2,-3,11,nt,nt
COc1ccccc1-c1cc(C(F)(F)F)nc(S(=O)(=O)CCCC(=O)O)n1,14,-8,-2,-3,2,-5,nt,nt
COc1ccccc1Cc1c(C(C)(C)C)nc2ccc(C)cn12,1,nt,-7,nt,-2,nt,nt,nt
COc1cc(/C=C/CN2CCC(C(=O)NC(c3ccc(F)cc3)c3ccc4ccccc4n3)CC2)ccc1OC(C)=O (configuration not stated),11,nt,5,nt,13,nt,nt,nt
c1coc(-c2nc3ccccc3nc2-c2ccco2)c1,34*,-3,5,1,10,-6,93*,86*
COc1cc(/C=C/C(=O)c2ccc(C)cc2)ccc1OCC#N,45*,7,-9,4,0,10,72*,54*
O=C1CC(N2CCN(c3ccccc3)CC2)C(=O)N1c1ccc2c(c1)OCCO2 (configuration not stated),7,3,-14,3,2,16,nt,nt
CCN(CC)S(=O)(=O)c1ccc(N2CCOCC2)c(NC(=O)c2[nH]c(C)c(C(C)=O)c2C)c1,3,0,-9,10,6,nt,nt,nt
SMILES,ABHD5 PLIN5 PPI,TLR9-MyD88 block,NOD2-RIPK2 inh,Beta2AR agonist,Exocytosis inh,TLR4-MyD88 BLA,ABHD5-PLIN5 conf,HNF4 counter
O=C(NCc1ccccc1)C(c1ccncc1)n1c(=O)c(-c2ccco2)nc2ccccc21 (configuration not stated),36*,nt,-9,nt,-7,nt,31*,14*
COc1ccc(Nc2nnc(SCC(=O)N3CCCC3)s2)cc1,-5,-4,-5,1,1,-3,nt,nt
Cc1ccc(NC(=O)CN2C(=O)N/C(=C/c3ccc(C)o3)C2=O)cc1,42*,7,-3,3,19,-10,46*,88*
Cc1ccc(/C=C2\C(=O)Nc3ccccc32)o1,24*,-5,-6,2,6,-2,8,40*
O=C1ON=C(c2ccccc2)/C1=C/c1ccc(O)c(O)c1,-5,4,-15,26,-17,nt,nt,nt
Cc1cccc(C)c1NC(=O)C1(C)CSCC(=O)N1C1CCN(Cc2ccccc2)CC1 (configuration not stated),0,nt,-7,nt,19,nt,nt,nt
O=C(NCc1ccccc1)C(c1ccc(-c2ccccc2)cc1)n1c(=O)c(-c2ccco2)nc2ccccc21 (configuration not stated),87*,nt,-10,nt,9,nt,75*,14*
CC(C)=CCn1c2ccc(NC(=S)NC3CC3)cc2c(=O)n1C,-5,nt,18,nt,-4,nt,nt,nt
CC(C)(C)n1nnnc1CN(Cc1ccco1)Cc1cc2cc3c(cc2[nH]c1=O)OCO3,42*,-2,17,-3,-4,5,24*,34*
Cc1ccc(F)c(S(=O)(=O)NC(=O)C2(C)CCN2C(=O)c2cccc3ccccc23)c1 (configuration not stated),-9,nt,8,nt,-4,nt,nt,nt
COc1ccc([C@H]2CC(=O)C[C@@H](CCn3cc(-c4ccc(F)cc4)nn3)O2)cc1,-13,nt,-13,nt,0,nt,nt,nt
